# Assay outcomes as filed in PubChem BioAssay.
# CCHFV vOTU inh: CCHFV vOTU protease inhibitors, primary screen, biochemical, Pep-AMC substrate, fluorescence; Crimean-Congo hemorrhagic fever virus L polyprotein viral ovarian tumor (vOTU) protease …; inhibition, % at 11.5 µM; 0.55% of 370,000 active; in the data active = inhibition above about 30%; also: 0% = vehicle wells with enzyme and 100% = no enzyme wells
# MazEF act: activators of E. coli MazEF toxin-antitoxin RNase, primary screen, biochemical, fluorescence, uHTS | Endoribonuclease toxin MazF (Escherichia coli (strain K12)), P0AE70 | FAM/BHQ RNA-DNA oligo cleavage fluorescence, 5 h | activation, % at 20 µM | 0.32% of 350,000 active; in the data active = activation above about 50%
# Target sequence (P0AE70 whole entry, looked up): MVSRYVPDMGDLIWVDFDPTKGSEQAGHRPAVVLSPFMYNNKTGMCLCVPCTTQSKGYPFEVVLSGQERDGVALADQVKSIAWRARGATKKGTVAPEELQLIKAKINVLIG
# Yp Topo-I inh: Yersinia pestis topoisomerase I inhibitors, primary screen, biochemical, cleavage product accumulation, plate reader, single point; DNA topoisomerase I (Yersinia pestis CO92); Y. pestis Topo-I cleavage product accumulation; activity, % at 10 µM; 0.064% of 360,000 active; AID 504884, 2011; in the data active = activity above about 50%, passing the limit was not always enough
# VHR inh abs: VHR1 phosphatase inhibitors, primary screen, biochemical, absorbance, uHTS | Dual specificity protein phosphatase 3 (Homo sapiens), P51452 | recombinant VHR phosphatase, pNPP absorbance | inhibition, % at 13.3 µM | 0.52% of 290,000 active | AID 1654, 2009; in the data active = inhibition above about 50%
# Target sequence (P51452 whole entry, looked up): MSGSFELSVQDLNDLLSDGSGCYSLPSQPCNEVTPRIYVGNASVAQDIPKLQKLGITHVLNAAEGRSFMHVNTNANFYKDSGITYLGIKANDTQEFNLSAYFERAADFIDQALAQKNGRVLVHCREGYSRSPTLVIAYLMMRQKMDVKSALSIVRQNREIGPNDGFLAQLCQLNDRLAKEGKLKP
# PrPC surface inh: inhibitors of human cell surface prion protein PrPC, primary screen, cell-based, TR-FRET; Major prion protein (Homo sapiens), P04156; TR-FRET read-out; inhibition, % at 13.8 µM; 0.43% of 370,000 active; in the data active = inhibition above about 24%; also: 0% = median of the test wells and 100% = reference compound wells
# Vc quorum ag: inducers of Vibrio cholerae quorum light production without autoinducers, primary screen, BH1578 luxS cqsA deficient, single point | V. cholerae BH1578 lux reporter, luminescence, 6 h | activation, % at 18.7 µM | 0.16% of 350,000 active | AID 588436, 2011; in the data active = activation mostly above about 9.7%, no sharp cut-off
# PrPC TRFRET cf: confirmation of inhibitors of cell surface human prion protein, confirmation, cell-based, TR-FRET | AID 743200, 2013 | 65% of 1,500 active | shares compounds with PrPC surface inh | cell surface PrPC level | inhibition, % at 13.8 µM; in the data active = inhibition above about 25%
# LD9 tox: cytotoxicity in LD9 cells, cytotoxicity control for cell surface PrPc inhibitor project, cell-based, luminescence, high throughput | shares compounds with PrPC surface inh | luminescence viability | inhibition, % at 13.8 µM | 29% of 1,500 active | AID 743201, 2013; in the data active = inhibition above about 9.5%
# Starred values were filed as active, the others as inactive; i = inactive; nt = no result given. An excerpt weighted towards active compounds, which were near 1.8% of everything screened.
SMILES,CCHFV vOTU inh,MazEF act,Yp Topo-I inh,VHR inh abs,PrPC surface inh,Vc quorum ag,PrPC TRFRET cf,LD9 tox
O=C(CNS(=O)(=O)c1ccccc1Br)OCC(=O)N1CCc2ccccc21,6.5,-0.1,12.1,20.8,-1.6,-2.5,nt,nt
CC(=O)N1CCCc2cc(S(=O)(=O)N3CCCC(C(=O)Nc4cccc(F)c4)C3)ccc21 (centres undefined),7.2,-0.1,24.0,31.6,36.2*,i,24.4*,11.5*
C[C@@]12C(=O)N(c3cccc(F)c3)C(=O)N1[C@@H]1c3ccccc3OC[C@@H]1[C@H]2c1ccccc1,17.4,3.6,3.7,nt,28.7*,-0.7,16.1,-1.1
CCOC(=O)C1=C(C)N(C)C(=O)NC1c1cccc2ccccc12 (centres undefined),-5.5,0.4,-3.4,12.7,2.4,i,nt,nt
CN(CCCN1CCOCC1)C(=O)c1cc(COc2cccc(C(F)(F)F)c2)on1,0.7,-24.1,11.7,1.9,2.2,-0.4,nt,nt
Cc1cc2cc(CNC(=O)c3cccs3)ccc2n1C,3.9,11.7,4.9,24.2,35.4*,2.0,17.4,2.6
O=C(OCC(=O)c1ccc[nH]1)c1ccc([N+](=O)[O-])cc1,-14.4,7.7,-10.4,nt,-14.2,i,nt,nt
CCc1nc2c(OCCC3CCCCC3)cccn2c1N(C)C(=O)c1cccs1,15.8,nt,22.9,nt,27.5*,-1.1,17.3,-11.7
CNC(=O)c1nnsc1S(=O)c1ccc(Cl)cc1 (centres undefined),1.9,10.5,7.1,6.9,10.0,0.4,nt,nt
Cc1[nH]c2ccc(OC(F)(F)F)cc2c1CCNCc1cccc([N+](=O)[O-])c1,28.9,15.4,-36.4,-1.2,-2.6,-0.4,nt,nt
COC(=O)C12OCC34C(CC5C(C)=C(O)C(=O)CC5(C)C3C(O)C1O)OC(=O)C(OC(=O)/C=C(\C)C(C)C)C24 (centres undefined),4.1,-2.3,-12.1,nt,100.5*,i,100.0*,46.9*
COc1cccc2cc(C(=O)C3=C(O)C(=O)N(CCN(C)C)C3c3ccc(Cl)cc3)oc12 (centres undefined),-8.6,4.2,-3.5,38.8,40.6*,i,52.0*,-3.2
CC(C)c1nc(SCC(=O)Nc2ccc(N3CCOCC3)cc2)c2ccccc2n1,-0.7,-12.3,3.0,-4.6,33.4*,-0.6,52.5*,-2.3
CC(C)c1ccc([C@@H]2O[C@H](CCc3ccccc3)Cc3[nH][nH]c(=O)c32)cc1,4.2,nt,nt,nt,7.2,nt,nt,nt
CC(C)N1CCc2c(sc(NC(=O)C3CCCCC3)c2C(N)=O)C1,16.5,15.4,-3.4,21.2,32.2*,-0.6,7.9,2.7
CC(=O)c1cnc(Nc2cccc(Cl)c2Cl)s1,7.2,-0.3,-4.4,-2.8,26.3*,-0.6,18.3,-6.6
O=C(c1cc2ccccc2o1)N1CCN(Cc2nc3ccccc3s2)CC1,2.8,-8.6,0.6,nt,-1.5,i,nt,nt
CC(=O)OC[C@]12CCC(C)=C[C@H]1O[C@@H]1[C@H](O)[C@@H](OC(C)=O)[C@@]2(C)[C@]12CO2,4.0,-3.7,-3.0,14.2,88.2*,-0.1,99.1*,58.6*
COc1cc(/C=N/Nc2ccccn2)ccc1O,18.5,0.9,-0.8,9.3,-0.7,6.9,nt,nt
COc1ccccc1CNC(=O)CN1C(=O)N(C)C2(CCCCC2)C1=O,-16.3,0.1,-7.2,nt,-4.4,-8.0,nt,nt
CCCCCCCCN1C(=O)[C@@H](CC(=O)NCCc2ccccc2OC)C[C@@]2(C(=O)OC)C1=C[C@H](C1CCCC1)O[C@@H]2C,8.6,nt,nt,nt,-4.2,nt,nt,nt
